Test in all cases: DAPPL (digital affinity profiling via proximity ligation, sequencing); 10 mM Tris-HCl pH 7.5, 50 mM NaCl, 1 mM DTT, 4% glycerol, room temperature, 30 min; GST-TFs on glutathione beads, 16-mer random dsDNA library, 0.1% formaldehyde crosslink after washing; high values mean tight binding
One test concerns the target T1, FLI1 (Homo sapiens, UniProt Q01543 1-452).
T1 sequence: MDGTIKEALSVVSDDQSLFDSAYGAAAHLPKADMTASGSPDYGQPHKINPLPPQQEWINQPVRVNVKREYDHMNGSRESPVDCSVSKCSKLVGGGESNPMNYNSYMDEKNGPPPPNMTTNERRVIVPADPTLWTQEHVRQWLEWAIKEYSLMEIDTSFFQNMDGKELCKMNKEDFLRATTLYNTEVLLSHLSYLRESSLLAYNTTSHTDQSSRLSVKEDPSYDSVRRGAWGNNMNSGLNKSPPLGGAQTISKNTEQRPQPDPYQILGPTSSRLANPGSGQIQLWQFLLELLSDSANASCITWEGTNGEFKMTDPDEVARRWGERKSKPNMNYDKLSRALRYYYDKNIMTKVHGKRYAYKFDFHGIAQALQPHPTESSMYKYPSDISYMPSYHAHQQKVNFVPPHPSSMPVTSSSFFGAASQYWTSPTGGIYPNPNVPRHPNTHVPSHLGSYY
As to conditions: protein: recombinant; tags: N-terminal GST; dsDNA, one strand shown. The essentials:
(§1)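 Human transcription factors were made in yeast as GST fusions, captured on glutathione beads and barcoded with DNA. With a tag-only sample included, the pool was incubated with 200 nmole of a random double-stranded 16-mer DNA library in Tris/NaCl/DTT/glycerol buffer at room temperature for 30 min, then crosslinked with 0.1% formaldehyde after washing, ligated by proximity, amplified and sequenced. For binding signal, each hexamer's read frequency for a factor is divided by its frequency for the tag-only sample.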

The target of the next test is T2, ELK1 (Homo sapiens, UniProt P19419 1-428).
T2 sequence: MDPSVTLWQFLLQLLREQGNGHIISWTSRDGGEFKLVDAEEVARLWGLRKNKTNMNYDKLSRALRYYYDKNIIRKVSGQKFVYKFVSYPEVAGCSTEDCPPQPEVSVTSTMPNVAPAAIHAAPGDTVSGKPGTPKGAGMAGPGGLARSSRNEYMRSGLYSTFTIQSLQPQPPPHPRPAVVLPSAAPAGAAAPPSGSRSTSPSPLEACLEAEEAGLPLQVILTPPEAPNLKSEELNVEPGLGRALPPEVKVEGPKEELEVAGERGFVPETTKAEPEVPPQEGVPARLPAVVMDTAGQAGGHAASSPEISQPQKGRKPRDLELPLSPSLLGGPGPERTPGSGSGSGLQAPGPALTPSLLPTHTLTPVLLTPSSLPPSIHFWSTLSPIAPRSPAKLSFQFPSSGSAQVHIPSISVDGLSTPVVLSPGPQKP
As to conditions: protein: recombinant; tags: N-terminal GST; dsDNA, one strand shown. An outline of the steps: as §1

In a further test the target is T3, GABPA (Homo sapiens, UniProt Q06546 1-454).
T3 sequence: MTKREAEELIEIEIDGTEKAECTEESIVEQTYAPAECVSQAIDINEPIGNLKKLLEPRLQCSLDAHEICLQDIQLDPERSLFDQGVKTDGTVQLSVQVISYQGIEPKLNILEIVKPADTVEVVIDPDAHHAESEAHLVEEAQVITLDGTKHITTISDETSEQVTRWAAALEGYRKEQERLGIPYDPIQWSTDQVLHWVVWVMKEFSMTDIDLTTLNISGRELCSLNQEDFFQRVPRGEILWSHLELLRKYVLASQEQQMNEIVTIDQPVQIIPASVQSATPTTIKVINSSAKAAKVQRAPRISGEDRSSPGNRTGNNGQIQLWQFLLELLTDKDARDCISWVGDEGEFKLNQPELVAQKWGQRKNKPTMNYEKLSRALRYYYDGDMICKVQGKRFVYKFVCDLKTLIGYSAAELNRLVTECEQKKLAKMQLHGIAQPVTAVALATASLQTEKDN
The note with it: protein: recombinant; tags: N-terminal GST; dsDNA, one strand shown. An outline of the steps: as §1

For another test, the target named is T4, ERG (Homo sapiens, UniProt P11308 1-479).
T4 sequence: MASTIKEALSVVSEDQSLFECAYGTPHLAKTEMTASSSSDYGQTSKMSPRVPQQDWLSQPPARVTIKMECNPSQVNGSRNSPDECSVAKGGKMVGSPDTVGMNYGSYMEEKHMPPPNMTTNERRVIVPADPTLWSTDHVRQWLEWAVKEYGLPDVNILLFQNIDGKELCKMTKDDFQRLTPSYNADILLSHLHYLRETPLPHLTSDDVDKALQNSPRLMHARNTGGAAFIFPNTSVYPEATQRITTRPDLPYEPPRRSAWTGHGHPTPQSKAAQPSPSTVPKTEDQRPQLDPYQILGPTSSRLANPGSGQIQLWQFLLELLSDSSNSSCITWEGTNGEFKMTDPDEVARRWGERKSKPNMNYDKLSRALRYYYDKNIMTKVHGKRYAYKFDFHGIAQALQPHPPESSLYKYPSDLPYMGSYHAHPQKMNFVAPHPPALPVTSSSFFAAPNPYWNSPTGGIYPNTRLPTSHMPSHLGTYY
The note with it: protein: recombinant; tags: N-terminal GST; dsDNA, one strand shown. The essentials:
as §1

The target of a further test is ELF1 (Homo sapiens, UniProt P32519 1-619). As to conditions: protein: recombinant; tags: N-terminal GST; dsDNA, one strand shown. An outline of the steps:
as §1

Another test addresses T5, EHF (Homo sapiens, UniProt Q9NZC4 1-300).
T5 sequence: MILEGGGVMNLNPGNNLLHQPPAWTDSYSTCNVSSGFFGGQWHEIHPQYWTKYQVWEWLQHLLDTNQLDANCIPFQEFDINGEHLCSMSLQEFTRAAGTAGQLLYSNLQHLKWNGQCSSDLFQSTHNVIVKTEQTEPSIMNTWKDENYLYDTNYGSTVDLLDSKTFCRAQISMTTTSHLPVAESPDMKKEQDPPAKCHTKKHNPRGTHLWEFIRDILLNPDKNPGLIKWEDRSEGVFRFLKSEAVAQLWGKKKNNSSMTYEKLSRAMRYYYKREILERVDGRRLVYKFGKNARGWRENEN
The note with it: protein: recombinant; tags: N-terminal GST; dsDNA, one strand shown. The essentials:
as §1

The target in another test is SPI1 (Homo sapiens, UniProt P17947 1-270). As to conditions: protein: recombinant; tags: N-terminal GST; dsDNA, one strand shown. An outline of the steps:
as §1

A further test concerns the target SPIB (Homo sapiens, UniProt Q01892 1-262). As to conditions: protein: recombinant; tags: N-terminal GST; dsDNA, one strand shown. An outline of the steps: as §1
For another test, the target named is T6, ELK3 (Homo sapiens, UniProt P41970 1-407).
T6 sequence: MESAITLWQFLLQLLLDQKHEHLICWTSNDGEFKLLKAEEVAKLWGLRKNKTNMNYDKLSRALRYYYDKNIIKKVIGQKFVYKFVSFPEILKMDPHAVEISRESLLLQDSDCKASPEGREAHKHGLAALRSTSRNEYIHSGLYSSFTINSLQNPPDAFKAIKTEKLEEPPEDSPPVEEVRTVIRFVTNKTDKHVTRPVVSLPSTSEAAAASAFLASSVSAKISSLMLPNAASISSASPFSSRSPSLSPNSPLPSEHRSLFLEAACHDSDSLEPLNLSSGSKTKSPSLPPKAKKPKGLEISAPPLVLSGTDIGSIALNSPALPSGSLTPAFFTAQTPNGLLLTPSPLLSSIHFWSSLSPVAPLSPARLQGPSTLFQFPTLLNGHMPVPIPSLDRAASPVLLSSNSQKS
As to conditions: protein: recombinant; tags: N-terminal GST; dsDNA, one strand shown. An outline of the steps: as §1

A further test addresses T7, FEV (Homo sapiens, UniProt Q99581 1-238).
T7 sequence: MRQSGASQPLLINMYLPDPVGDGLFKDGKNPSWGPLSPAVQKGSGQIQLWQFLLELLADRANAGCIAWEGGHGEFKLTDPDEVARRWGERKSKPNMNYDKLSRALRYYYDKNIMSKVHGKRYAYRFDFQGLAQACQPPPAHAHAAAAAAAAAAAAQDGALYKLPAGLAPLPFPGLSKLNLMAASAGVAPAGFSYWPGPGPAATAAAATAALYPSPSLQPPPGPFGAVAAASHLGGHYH
As to conditions: protein: recombinant; tags: N-terminal GST; dsDNA, one strand shown. The essentials: as §1

For the next test, the target named is ETV5 (Homo sapiens, UniProt P41161 1-510). The note with it: protein: recombinant; tags: N-terminal GST; dsDNA, one strand shown. An outline of the steps: as §1
The next test has as its target HSF1 (Homo sapiens, UniProt Q00613 1-529). As to conditions: protein: recombinant; tags: N-terminal GST; chain copies: 3; dsDNA, one strand shown. The essentials:
as §1

The target of a further test is T8, SPIC (Homo sapiens, UniProt Q8N5J4 1-248).
T8 sequence: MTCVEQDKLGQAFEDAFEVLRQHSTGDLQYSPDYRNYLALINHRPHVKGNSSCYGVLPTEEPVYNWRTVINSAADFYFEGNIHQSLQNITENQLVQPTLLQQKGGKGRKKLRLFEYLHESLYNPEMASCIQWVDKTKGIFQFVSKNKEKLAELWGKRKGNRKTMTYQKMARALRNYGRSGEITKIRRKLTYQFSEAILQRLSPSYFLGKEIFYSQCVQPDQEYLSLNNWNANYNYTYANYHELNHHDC
As to conditions: protein: recombinant; tags: N-terminal GST; dsDNA, one strand shown. An outline of the steps:
as §1

The target of the next test is ELF4 (Homo sapiens, UniProt Q99607 1-663). As to conditions: protein: recombinant; tags: N-terminal GST; dsDNA, one strand shown. An outline of the steps:
as §1

The target of the next test is T9, ELK4 (Homo sapiens, UniProt P28324-2 1-405).
T9 sequence: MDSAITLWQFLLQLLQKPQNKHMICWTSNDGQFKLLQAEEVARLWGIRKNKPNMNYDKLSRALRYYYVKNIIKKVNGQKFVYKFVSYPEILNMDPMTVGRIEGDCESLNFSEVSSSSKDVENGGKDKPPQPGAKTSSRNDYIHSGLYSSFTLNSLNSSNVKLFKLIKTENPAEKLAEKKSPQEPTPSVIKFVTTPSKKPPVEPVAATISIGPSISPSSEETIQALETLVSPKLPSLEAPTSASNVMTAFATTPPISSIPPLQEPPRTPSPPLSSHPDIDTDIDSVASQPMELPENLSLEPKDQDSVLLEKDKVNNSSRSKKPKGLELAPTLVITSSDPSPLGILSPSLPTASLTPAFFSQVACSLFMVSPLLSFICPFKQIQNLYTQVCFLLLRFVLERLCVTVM
The note with it: protein: recombinant; tags: N-terminal GST; dsDNA, one strand shown. An outline of the steps:
as §1

In the next test the target is T10, ETV2 (Homo sapiens, UniProt O00321 1-342).
T10 sequence: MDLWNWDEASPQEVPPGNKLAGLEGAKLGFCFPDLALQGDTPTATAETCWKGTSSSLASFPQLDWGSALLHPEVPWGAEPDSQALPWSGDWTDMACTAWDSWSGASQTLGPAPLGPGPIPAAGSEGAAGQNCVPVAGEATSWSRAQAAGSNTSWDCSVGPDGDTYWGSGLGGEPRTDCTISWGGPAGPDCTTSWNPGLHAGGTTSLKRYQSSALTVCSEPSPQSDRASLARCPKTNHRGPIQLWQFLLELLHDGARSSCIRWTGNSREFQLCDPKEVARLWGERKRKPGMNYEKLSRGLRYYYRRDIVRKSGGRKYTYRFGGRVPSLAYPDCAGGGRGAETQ
The note with it: protein: recombinant; tags: N-terminal GST; dsDNA, one strand shown. The essentials:
as §1

The target of a further test is T11, ELF3 (Homo sapiens, UniProt P78545 1-371).
T11 sequence: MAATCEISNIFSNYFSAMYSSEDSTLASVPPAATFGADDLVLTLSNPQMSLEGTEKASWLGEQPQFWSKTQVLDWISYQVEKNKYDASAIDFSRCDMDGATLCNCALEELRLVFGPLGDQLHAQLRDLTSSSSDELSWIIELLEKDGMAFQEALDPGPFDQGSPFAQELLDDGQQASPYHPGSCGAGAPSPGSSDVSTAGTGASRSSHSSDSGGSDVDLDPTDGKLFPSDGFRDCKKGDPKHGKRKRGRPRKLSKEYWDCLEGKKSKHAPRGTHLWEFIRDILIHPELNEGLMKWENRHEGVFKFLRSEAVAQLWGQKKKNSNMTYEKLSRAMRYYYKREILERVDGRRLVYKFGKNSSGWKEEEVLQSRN
As to conditions: protein: recombinant; tags: N-terminal GST; dsDNA, one strand shown. An outline of the steps: as §1

In a further test the target is CRX (Homo sapiens, UniProt O43186 1-299). As to conditions: protein: recombinant; tags: N-terminal GST; dsDNA, one strand shown. An outline of the steps:
as §1

For another test, the target named is ETV1 (Homo sapiens, UniProt P50549 1-477). As to conditions: protein: recombinant; tags: N-terminal GST; dsDNA, one strand shown. The essentials:
as §1

Sequence of ELF4 (Q99607 whole entry): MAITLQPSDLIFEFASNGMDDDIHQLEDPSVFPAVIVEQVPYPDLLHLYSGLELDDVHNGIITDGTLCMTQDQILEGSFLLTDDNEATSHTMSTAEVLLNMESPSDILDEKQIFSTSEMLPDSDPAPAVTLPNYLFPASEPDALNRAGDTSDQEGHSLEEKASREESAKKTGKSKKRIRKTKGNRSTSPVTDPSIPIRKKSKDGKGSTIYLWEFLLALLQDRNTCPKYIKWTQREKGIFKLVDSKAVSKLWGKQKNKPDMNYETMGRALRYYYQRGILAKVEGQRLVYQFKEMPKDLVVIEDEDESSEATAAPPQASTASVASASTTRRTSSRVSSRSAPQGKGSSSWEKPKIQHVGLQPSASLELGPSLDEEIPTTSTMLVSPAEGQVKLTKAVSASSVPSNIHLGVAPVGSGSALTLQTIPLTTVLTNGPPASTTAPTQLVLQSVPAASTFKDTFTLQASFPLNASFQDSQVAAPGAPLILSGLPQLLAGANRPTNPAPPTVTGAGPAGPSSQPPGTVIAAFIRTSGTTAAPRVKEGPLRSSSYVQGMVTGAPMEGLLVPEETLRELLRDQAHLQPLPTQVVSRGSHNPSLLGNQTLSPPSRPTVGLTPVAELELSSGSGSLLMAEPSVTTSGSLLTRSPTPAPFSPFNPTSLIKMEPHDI
Sequence of ETV5 (P41161 whole entry): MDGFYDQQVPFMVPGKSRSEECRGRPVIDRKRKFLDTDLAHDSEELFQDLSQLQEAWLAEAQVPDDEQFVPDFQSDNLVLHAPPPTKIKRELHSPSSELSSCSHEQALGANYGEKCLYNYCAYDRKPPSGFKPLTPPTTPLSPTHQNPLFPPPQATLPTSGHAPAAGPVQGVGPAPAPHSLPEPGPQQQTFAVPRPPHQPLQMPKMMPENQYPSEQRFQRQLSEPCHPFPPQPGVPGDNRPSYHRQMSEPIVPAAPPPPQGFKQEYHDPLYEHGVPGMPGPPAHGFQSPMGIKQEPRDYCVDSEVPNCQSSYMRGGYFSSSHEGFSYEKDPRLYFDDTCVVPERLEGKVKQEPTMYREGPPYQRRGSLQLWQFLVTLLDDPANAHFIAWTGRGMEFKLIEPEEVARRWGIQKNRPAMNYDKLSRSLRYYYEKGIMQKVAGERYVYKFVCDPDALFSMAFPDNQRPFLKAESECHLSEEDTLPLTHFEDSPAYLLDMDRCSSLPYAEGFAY
Sequence of ETV1 (P50549 whole entry): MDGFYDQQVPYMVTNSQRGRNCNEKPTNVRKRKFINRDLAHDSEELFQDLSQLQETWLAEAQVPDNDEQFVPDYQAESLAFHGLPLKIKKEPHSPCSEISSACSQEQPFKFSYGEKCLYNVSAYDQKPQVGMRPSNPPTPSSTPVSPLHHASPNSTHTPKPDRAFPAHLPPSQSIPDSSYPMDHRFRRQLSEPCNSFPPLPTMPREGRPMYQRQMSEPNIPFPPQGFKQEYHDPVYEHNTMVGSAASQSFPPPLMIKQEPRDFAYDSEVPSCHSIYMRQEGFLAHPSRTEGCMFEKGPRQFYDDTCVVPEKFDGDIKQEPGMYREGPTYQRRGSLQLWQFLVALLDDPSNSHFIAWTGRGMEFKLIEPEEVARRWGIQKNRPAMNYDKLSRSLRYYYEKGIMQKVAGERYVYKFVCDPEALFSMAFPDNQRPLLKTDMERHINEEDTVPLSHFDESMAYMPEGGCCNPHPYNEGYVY
Sequence of ELF1 (P32519 whole entry): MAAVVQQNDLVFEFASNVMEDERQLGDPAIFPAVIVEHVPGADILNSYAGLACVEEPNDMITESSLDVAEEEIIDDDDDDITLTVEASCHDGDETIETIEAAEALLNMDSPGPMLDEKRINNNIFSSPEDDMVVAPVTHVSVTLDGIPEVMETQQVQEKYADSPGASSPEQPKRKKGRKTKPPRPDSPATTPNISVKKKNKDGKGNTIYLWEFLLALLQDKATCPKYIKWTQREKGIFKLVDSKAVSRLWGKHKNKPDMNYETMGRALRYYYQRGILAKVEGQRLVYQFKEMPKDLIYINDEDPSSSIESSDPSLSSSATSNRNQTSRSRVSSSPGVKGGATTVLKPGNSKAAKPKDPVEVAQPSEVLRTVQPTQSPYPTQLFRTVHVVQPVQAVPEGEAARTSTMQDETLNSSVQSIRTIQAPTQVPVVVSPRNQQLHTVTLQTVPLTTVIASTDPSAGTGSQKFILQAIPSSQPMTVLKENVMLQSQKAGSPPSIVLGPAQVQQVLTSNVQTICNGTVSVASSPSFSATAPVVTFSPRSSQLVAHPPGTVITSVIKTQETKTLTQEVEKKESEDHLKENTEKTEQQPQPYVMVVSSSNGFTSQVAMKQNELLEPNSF
Sequence of CRX (O43186 whole entry): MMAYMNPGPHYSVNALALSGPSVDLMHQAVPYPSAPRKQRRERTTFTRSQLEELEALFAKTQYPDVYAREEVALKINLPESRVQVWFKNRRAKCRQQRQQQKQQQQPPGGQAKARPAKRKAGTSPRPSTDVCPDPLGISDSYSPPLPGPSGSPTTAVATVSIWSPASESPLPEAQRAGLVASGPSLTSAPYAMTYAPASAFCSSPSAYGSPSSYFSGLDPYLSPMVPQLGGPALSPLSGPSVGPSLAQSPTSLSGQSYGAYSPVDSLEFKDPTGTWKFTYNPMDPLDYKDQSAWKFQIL
Sequence of HSF1 (Q00613 whole entry): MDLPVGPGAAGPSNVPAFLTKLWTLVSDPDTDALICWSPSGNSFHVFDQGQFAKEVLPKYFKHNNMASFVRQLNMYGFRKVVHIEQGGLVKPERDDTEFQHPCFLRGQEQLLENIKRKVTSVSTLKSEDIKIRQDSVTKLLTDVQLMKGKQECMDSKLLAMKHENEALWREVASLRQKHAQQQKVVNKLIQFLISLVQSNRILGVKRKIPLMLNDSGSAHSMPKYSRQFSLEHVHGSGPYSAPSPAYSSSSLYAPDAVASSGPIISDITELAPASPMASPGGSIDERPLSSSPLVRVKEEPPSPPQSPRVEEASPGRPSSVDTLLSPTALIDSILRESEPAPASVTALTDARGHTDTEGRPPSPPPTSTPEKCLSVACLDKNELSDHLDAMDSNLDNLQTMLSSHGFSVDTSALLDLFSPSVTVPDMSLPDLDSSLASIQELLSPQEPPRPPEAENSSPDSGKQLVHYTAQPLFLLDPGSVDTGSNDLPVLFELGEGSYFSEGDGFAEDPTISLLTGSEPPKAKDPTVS
Sequence of SPIB (Q01892 whole entry): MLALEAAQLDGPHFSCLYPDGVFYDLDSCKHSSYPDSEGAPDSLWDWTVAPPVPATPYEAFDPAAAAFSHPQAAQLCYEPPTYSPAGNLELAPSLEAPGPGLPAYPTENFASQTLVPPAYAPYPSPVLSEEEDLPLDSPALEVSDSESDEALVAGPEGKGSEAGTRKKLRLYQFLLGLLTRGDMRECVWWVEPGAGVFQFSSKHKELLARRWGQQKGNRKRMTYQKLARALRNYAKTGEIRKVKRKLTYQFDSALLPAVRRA

Take TACACA: the binding signal with FLI1 is 1.21 fold enrichment (6-mer frequency, TF over GST control); with ELK1, 1.14 fold enrichment (6-mer frequency, TF over GST control); with GABPA, 1.15 fold enrichment (6-mer frequency, TF over GST control); in the test with ERG it was 1.26 fold enrichment (6-mer frequency, TF over GST control); in the test with ELF1, 1.21 fold enrichment (6-mer frequency, TF over GST control); with EHF it was 1.25 fold enrichment (6-mer frequency, TF over GST control). Besides, the binding signal in the test with SPI1 is 1.11 fold enrichment (6-mer frequency, TF over GST control); with SPIB it was 1.23 fold enrichment (6-mer frequency, TF over GST control); with ELK3, 1.18 fold enrichment (6-mer frequency, TF over GST control); in the test with FEV, 1.21 fold enrichment (6-mer frequency, TF over GST control); with ETV5 it was 1.2 fold enrichment (6-mer frequency, TF over GST control); in the test with HSF1 it was 1.05 fold enrichment (6-mer frequency, TF over GST control). Besides, the binding signal with SPIC is 1.35 fold enrichment (6-mer frequency, TF over GST control); with ELF4, 1.2 fold enrichment (6-mer frequency, TF over GST control); with ELK4 it was 1.26 fold enrichment (6-mer frequency, TF over GST control); in the test with ETV2 it was 1.12 fold enrichment (6-mer frequency, TF over GST control); with ELF3 it was 1.22 fold enrichment (6-mer frequency, TF over GST control); with CRX it was 1.09 fold enrichment (6-mer frequency, TF over GST control). Further, the binding signal with ETV1 is 1.2 fold enrichment (6-mer frequency, TF over GST control).
